Pf growth 96h = P. falciparum growth inhibition at 96 hours. P. falciparum luciferase reporter growth, 96 h. Potency, µM (doses to about 28.7 µM), hits mostly inhibitors. 320,000 compounds, 6.9% hits
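Readout is luminescence from an integrated firefly luciferase in P. falciparum. Red cells, 2% hematocrit and 0.05% parasitemia final, were cultured with compound through two parasite generations (96 hours) at 37 C, 5% CO2.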
Pf growth 48h = P. falciparum growth inhibition at 48 hours (one generation); P. falciparum luciferase growth in erythrocytes, 48 h; Potency, µM (series often up to 28.7 µM), usual class: inhibitors; 310,000 compounds, 5.9% hits
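Luciferase-expressing parasites in RBCs, 2% Hct / 0.1% parasitemia final; RPMI 1640 + 0.5% Albumax; 37 C, 5% CO2, one generation; luminescence read-out, lower signal = inhibition.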
CHX counter = affects cycloheximide protein synthesis inhibition readout, counter-screen; cell reporter, cycloheximide protein synthesis inhibition counterscreen; max response, %; 300,000 compounds, 12% hits; AID 2314; in the data active = max response mostly above about 13%, no sharp cut-off; inactive = mostly below about 14%; note: read at 38.3 µM for the half of the compounds with a filed dose
SARS PLpro yeast = inhibitors of SARS-CoV papain-like protease in yeast; S. cerevisiae expressing SARS-CoV PLpro, growth rescue; Potency, µM (series often up to 32.9 µM), most hits filed as activators; 330,000 compounds, 0.19% hits; calls by dose curve; note: nearly all actives have a fitted effect of over 55% in size
NS1 function inh = inhibitors of influenza NS1 protein function; Potency, µM (series often up to 46.1 µM); 270,000 compounds, 0.4% hits; AID 2326; calls by dose curve; note: actives are rising curves; nearly all actives have a fitted effect of over 50% in size
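Compounds were scored for reversing the slow growth caused by influenza A NS1 in S. cerevisiae, measured by optical density at 600 nm. Assay medium contained 2% galactose at pH 6.0; NS1-free yeast of the same strain were the positive control.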
Shiga toxin inh = blocks Shiga toxin action in Vero cells. AID 2315. 290,000 compounds, 9.2% hits. Vero cells, Shiga toxin protein synthesis inhibition reporter. inhibition, % at 38.7 µM; in the data active = inhibition mostly above about 28%, no sharp cut-off; inactive = mostly below about 43%
Hits are given with their value; . = inactive; ? = inconclusive; / = no result given; [ ] = remark or other dose. Compounds with a hit are over-represented: about 21% of the library has one in this group of screens. Unless noted, calls come from the whole dose curve; as a rule, active = well fitted inhibition curve with a large enough effect; inconclusive = small, poorly fitted or top-dose-only effect, or another doubt; inactive = no such curve, though single readings can be large or run the other way.

SMILES | Pf growth 96h | Pf growth 48h | CHX counter | SARS PLpro yeast | NS1 function inh | Shiga toxin inh
CCc1nnc(NC(=O)CSc2nnc(C)c(=O)n2N)s1 | . | . | . | . | . | .
COc1cc(NC(=O)c2ccc([N+](=O)[O-])cc2)c(OC)cc1NC(=O)CC(C)C | ? | . | . | . | / | .
O=C(Nc1ccc(Cl)cc1)Nc1nnc(CSCc2ccc(Cl)cc2)s1 | 8.3µM | 4.1µM | . | . | . | .
O=C(CN1C(=O)c2cccnc2Oc2ccc(Cl)cc21)N1CCCCCC1 | . | ? | . | . | . | .
C=CCN(c1ccccc1)S(=O)(=O)c1cccc(C(=O)NCC(c2ccc(F)cc2)N2CCOCC2)c1 (stereo unspecified) | ? | 13µM | / | . | / | /
COc1ccc([C@@H]2[C@@H]3C(=O)N(C(C)(C)C)C(=O)[C@@H]3[C@]3(Cc4ccccc4)C(=O)N(c4ccc(C(F)(F)F)cc4)C(=O)N23)cc1 | 5.9µM | ? | . | . | . | .
Cc1c(C(=O)N2CCC3(CC2)CC(=O)c2ccccc2O3)cccc1[N+](=O)[O-] | ? | . | / | . | / | /
NC(=O)c1nc(-c2cccs2)nc2c1[nH]c(=O)n2-c1ccc(F)cc1 | . | . | . | . | . | .
Cc1ccc(NNC(=O)c2cc(C(C)(C)C)nn2Cc2ccccc2)cc1 | ? | ? | . | . | . | .
Clc1cccc(Nc2c3c(nc4ncnn24)CCC3)c1 | . | 9.3µM | . | . | . | .
O=C(CNCc1ccc(F)cc1)Nc1ccccc1[N+](=O)[O-] | . | . | . | . | / | .
COc1ccc2c(c1)C=C([C@@H]1C[C@H]3CN(c4ccccc4)C(=O)[C@]34CCCN14)CO2 | ? | 1.5µM | . | . | . | .
COc1ccc(C(=O)c2sc3nc(-c4ccccc4)ccc3c2N)cc1 | . | . | . | . | . | .
O=C(c1cc(-c2ccc(O)cc2)on1)N1CCCCCC1 | . | . | 33.9 | . | . | 60.8
COc1ccc(CCNC(=S)NC(=O)c2ccc(Br)cc2)cc1OC | . | . | . | . | . | .
Cn1c(=O)[nH]c(=O)c2c1nc(NC1CCCC1)n2Cc1ccccc1 | . | . | . | . | . | /
CCOC(=O)N1CCC(C(=O)NNC(=O)c2ccc(Cl)cc2Cl)CC1 | 10µM | . | . | . | . | .
CC(=O)c1cn(CCOc2ccccc2C)c2ccccc12 | . | 3.3µM | . | . | . | .
COC(=O)c1ccc(/C=N/Nc2nc(-c3ccc(C)cc3)cs2)cc1 | . | . | . | . | . | .
C/C(=N\OCC(=O)OCC(=O)NCc1ccccc1)c1ccc2c(c1)OCO2 | . | . | / | . | / | /
COC(=O)c1ccc(C2N=C(c3cccs3)CC(c3ccccc3O)N2)cc1 (stereo unspecified) | . | ? | 38 | . | / | 100
CC(=O)OCC(NC(=O)C(COCc1ccccc1)NC(=O)OC(C)(C)C)C1OC(n2cc(F)c(=O)[nH]c2=O)C(OC(C)=O)C1OC(C)=O (stereo unspecified) | / | / | . | / | / | .
CCOC(=O)N1CCN(S(=O)(=O)c2ccc(C(=O)N(CCN(C)C)c3nc4ccc(Cl)cc4s3)cc2)CC1 | . | . | 27.4 | . | . | 110.2
Brc1cccc(-c2nnc(SCc3ccon3)n2-c2ccccc2)c1 | ? | / | . | . | . | .
Oc1cccc2ccc[n+](CC(O)Cn3c4ccccc4c4ccccc43)c12 (stereo unspecified) | ? | 1.04µM | . | . | . | .
SMILES | Pf growth 96h | Pf growth 48h | CHX counter | SARS PLpro yeast | NS1 function inh | Shiga toxin inh
COc1ccc(C2NS(=O)(=O)OCC2C)cc1 (stereo unspecified) | . | . | . | . | . | .
O=C(Nc1ccc(NS(=O)(=O)c2ccccc2)cc1)c1ccc(Cl)cc1 | . | . | . | . | . | .
O=C1CCCN1CCCNc1ncnc2c1cnn2-c1ccc(Cl)cc1 | . | . | 27.6 | . | . | 28.5
Cc1cc(-c2nc(-c3ccncc3)no2)ccc1[N+](=O)[O-] | . | / | 33 | . | . | 88
O=C(Nc1ccccc1Cl)c1ccc(COc2ccc3c(c2)CCC3)cc1 | . | . | 25 | . | . | 60
CCc1cccc(NC(=O)C2CC2c2ccccc2)c1 (stereo unspecified) | ? | . | . | . | . | /
Cc1ccc(N(CCC#N)C(=O)CSc2nnc3ccccn23)cc1 | . | . | / | . | / | /
O=C(O)c1ccc(COc2ccccc2Cl)cc1 | / | . | 29 | . | . | 145
N#C/C(=C\c1ccccc1)C(=O)N1CCC(C(N)=O)CC1 | . | . | . | . | . | .
CC1CCC(NC(=O)c2ccc3c(c2)OCO3)CC1 (stereo unspecified) | . | . | 43 | . | . | 53
Cc1sc2c(c1C)C(=O)NC(c1cccc(O)c1)N2 (stereo unspecified) | ? | . | 27 | . | . | .
Cc1ccc(C(C)C)c(OCC(O)CN2CCOCC2)c1 (stereo unspecified) | / | . | . | . | . | .
CC1CCCN(C(C(=O)NC2CCCCC2)c2cc3c(cc2[N+](=O)[O-])OCO3)C1 (stereo unspecified) | . | ? | 53 | . | . | 108
Cc1cc(C(=O)N/N=C/c2ccc(-c3cccc(Cl)c3)o2)n[nH]1 | . | ? | . | . | . | .
CCC(=O)c1ccc(OCC(O)Cn2c(C)nc3ccccc32)cc1 (stereo unspecified) | . | . | . | . | . | .
C[C@H]1CN=C(N(C)C)N1CCC1CCCC1 | ? | ? | / | . | / | /
Nc1cc2ccncc2c2ccccc12 | ? | 0.12µM | . | . | . | .
CCOC(=O)CN1C(=O)/C(=C/c2c(F)cccc2Cl)Oc2ccccc21 | . | / | 19 | . | . | 19
COc1ccc(N2CCN(c3nc(Cl)nc(Nc4ccc(F)cc4)n3)CC2)cc1 | . | . | . | . | . | .
COC(=O)c1c(NC(=O)c2ccccc2)sc(C(=O)c2ccccc2)c1C | 9.3µM | ? | . | . | . | .
Cn1c(=NC(=O)COc2ccccc2)sc2ccccc21 | . | . | 42 | . | / | 78
COc1ccc(NC(=O)CCCc2ccccc2)cc1OC | . | . | 54 | . | . | 89
Cc1csc(NC(=O)Cc2ccc(Br)cc2)n1 | . | . | 31 | . | . | .
O=C(Nc1ccc(OC(F)(F)F)cc1)c1ccc2ccccc2n1 | . | . | 42 | . | . | .
COc1ccc(CC(=O)NCC2CCCN(Cc3ccc(OC(F)(F)F)cc3)C2)cc1 (stereo unspecified) | ? | 9.28µM | . | . | . | .
CCN(CC)CCOC(=O)c1ccc2c(c1)OCCO2 | . | / | . | . | . | .
CCOC(=O)c1c(NC(=O)c2ccn(CC)n2)sc2c1CCCC2 | / | 10.4µM | . | . | . | .
Cc1cc(-n2cnnn2)cc(C)c1S(=O)(=O)N(C)c1ccccc1 | . | ? | . | . | . | .
Cc1cc(C)c2ccc(/C=N/O)nc2c1O | . | . | . | . | . | .

Bioassay records deposited in PubChem by National Center for Advancing Translational Sciences (NCATS).
